Bioassay records: PubChem BioAssay, National Center for Advancing Translational Sciences (NCATS)
Shiga inhibitor = A qHTS for Small Molecule Inhibitors of Shiga Toxin. Vero cells, Shiga toxin protein synthesis inhibition reporter. inhibition, % at 38.7 µM. 9.2% of 290,000 active. AID 2315, 2010; in the data active = inhibition mostly above about 28%, no sharp cut-off; inactive = mostly below about 43%; note: 0% is about no effect
NS1 inh = qHTS Assay for Inhibitors of Influenza NS1 Protein Function; Potency, µM (highest dose often 46.1 µM), without a hit: top-dose activity, positive = more growth; 0.4% of 270,000 active; calls by dose curve; note: potency is the fitted concentration of half-maximal effect; actives are rising curves; nearly all actives have a fitted effect of over 50% in size
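Read-out: OD600 growth recovery of NS1-expressing budding yeast. Cells grown overnight at 30C in -URA glucose medium, washed, resuspended and diluted 1:100 in 2% galactose assay medium, pH 6.0. Same strain lacking NS1 served as positive control.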
CHX counter = Cycloheximide Counterscreen for Small Molecule Inhibitors of Shiga Toxin | cell reporter, cycloheximide protein synthesis inhibition counterscreen | max response, % | 12% of 300,000 active | AID 2314, 2010; in the data active = max response mostly above about 13%, no sharp cut-off; inactive = mostly below about 14%; note: read at 38.3 µM for the half of the compounds with a filed dose; 0% is about no effect
Pf growth 96h = Primary qHTS for delayed death inhibitors of the malarial parasite plastid, 96 hour incubation. P. falciparum luciferase reporter growth, 96 h. Potency, µM (titrated, usually from 28.7 µM), inactives show top-dose activity change, negative = inhibition, actives largely listed as inhibitors. 6.9% of 320,000 active. AID 504834, 2011; note: potency is the fitted concentration of half-maximal effect; % is set by controls: 0 for no effect and ±100 for the full control effect
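Erythrocytes infected with luciferase-expressing P. falciparum were dispensed at 2% hematocrit and 0.05% parasitemia (final), then incubated with compounds 96 hours at 37 C in 5% CO2. Luminescence after detection reagent addition reported growth.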
Pf growth 48h = Primary qHTS for delayed death inhibitors of the malarial parasite plastid, 48 hour incubation; P. falciparum luciferase growth in erythrocytes, 48 h; Potency, µM (top dose mostly 28.7 µM), without a hit: at the highest dose activity change, negative = inhibition, hits mostly inhibitors; 5.9% of 310,000 active; note: potency is the fitted concentration of half-maximal effect; % is set by controls: 0 for no effect and ±100 for the full control effect
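Firefly luciferase activity from engineered P. falciparum reports growth; inhibitors lower the luminescent signal. Cultures contained 2% hematocrit erythrocytes at 0.1% final parasitemia.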
Sm TGR block = qHTS Assay for the Inhibitors of Schistosoma Mansoni Peroxiredoxins. Schistosoma mansoni thioredoxin glutathione reductase (TGR), Q962Y6. purified TGR, DTNB reduction, TNB absorbance 405 nm. Potency, µM (doses to about 114 µM), for inactives: at the top dose activity change, negative = inhibition, most hits filed as inhibitors. 3% of 360,000 active; note: potency is the fitted concentration of half-maximal effect; % is set by controls: 0 for no effect and ±100 for the full control effect; nearly all actives have a fitted effect of over 60% in size
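TGR 20 nM + NADPH 100 uM (dispensed conc.), cpd preinc 15 min RT; start with NADPH (500 uM addition) then DTNB (15 mM addition). Kinetic TNB absorbance, 405 nm filter. Four-parameter Hill fit across titration.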
An asterisk follows results filed as active; ? = inconclusive; . = no result given; [ ] = dose if it differs, or a comment. Shown are actives, neighbours in structure and some others; about 21% of the full set was active somewhere. Unless noted, calls come from the whole dose curve; as a rule, active = well fitted curve in the direction sought with a large enough effect; inconclusive = small, poorly fitted or top-dose-only effect, or another doubt; inactive = no such curve, though single readings can be large; an effect the other way counts as inactive or inconclusive.

SMILES | Shiga inhibitor | NS1 inh | CHX counter | Pf growth 96h | Pf growth 48h | Sm TGR block
C/C(=N/NC(=O)C(O)(c1ccccc1)c1ccccc1)c1ccc([N+](=O)[O-])o1 | -7.9 | . | -5.1 | 185.4% | ? | ?
O=C(O)c1cccc(NC(=S)NC(=O)c2ccc3ccccc3c2)c1 | 70.9* | -6.2% | 42.0* | ? | 190.0% | 25.1µM*
CCOc1ccc(CNC(=O)Cn2ncc3c(=O)oc4ccc(C)cc4c32)cc1 | . | . | . | . | . | -0.9%
Nc1nc(COc2ccc(Cl)cc2)cs1 | 65.0* | 2.0% | 32.7* | 129.2% | 132.3% | 4.1%
CC1(C)SC(=S)N(NC(=O)Nc2cccc3ccccc23)C1N(O)C(=O)Nc1ccccc1 (stereo not given) | 24.4 | ? | -1.7 | ? | ? | 5.5%
CC(C)c1nc2scc(-c3ccc(Cl)cc3)c2c(=O)n1N | 73.4* | -12.2% | 37.6* | -11.6% | -4.0% | 21.3%
CCN(CC)S(=O)(=O)c1cccc(NC(=O)C2CC(=O)N(c3ccc4c(c3)OCCO4)C2)c1 (stereo not given) | . | . | . | -22.2% | ? | -0.5%
Cc1cc2cc(OCc3ccccc3)ccc2n1C | 31.0* | 26.9% | 24.8* | ? | 160.1% | -24.4%
O=C(c1cccc(Cl)c1)C1CCCN(Cc2ccc(N3CCNC3=O)cc2)C1 (stereo not given) | 19.0 | 7.1% | 1.1 | 9.28µM* | ? | .
CCOC(=O)Cn1c(=O)n(C2CCCCC2)c2nc(-c3ccc(CC)cc3)nc(C(N)=O)c21 | . | . | . | . | . | -0.1%
CCOP(=O)(O)c1cccc(OCCOCCOc2cccc(P(=O)(O)OCC)c2)c1 | 27.9 | . | -3.6 | -24.9% | 7.7% | -8.3%
Cc1cccc(N2CN(Cc3cccnc3)CNC2=S)c1C | -6.4 | 10.1% | 15.2* | -32.8% | 1.0% | 8.9%
O=C(COC(=O)c1ncc(Cl)c(Cl)c1Cl)Nc1ccc(Cl)cn1 | . | . | . | 10.2% | 5.5% | 39.8µM*
CCC(C)n1c(=O)c2sccc2n2c(CCCC(=O)N3CCN(c4ccccc4)CC3)nnc12 (stereo not given) | . | . | . | . | . | 2.8%
Cc1cccc(NS(=O)(=O)c2ccc(C)c(C(=O)NCCCN3CCOCC3)c2)c1 | . | . | . | 29.5% | -7.6% | -5.2%
CC1(C)NC(=O)N(CCOCCOc2cccc(Oc3ccccc3)c2)C1=O | -26.3 | -14.0% | 8.0 | . | 0.5% | 4.5%
O=C(COc1ccc2ccccc2c1CN1CCOCC1)N1CCc2ccccc21 | -20.3 | -12.2% | -2.6 | 10.4µM* | . | 7.4%[11.4 µM]
N#Cc1ccc(NC(=O)CSc2nc3[nH]c(=O)cc(O)c3s2)cc1 | . | . | . | 1.47µM* | ? | 10.1%
Cc1ccc(C)c(C(=N)c2ccccc2Cc2ccccc2)c1 | . | -31.8% | . | . | . | .
O=C1CC(=O)Nc2cc(S(=O)(=O)Nc3cccc(Br)c3)ccc2N1 | . | . | . | . | . | -7.0%
C[C@H](NC(=O)[C@@H]1Cc2ccccc2CN1)C(=O)Nc1ccc2c(c1)OCO2 | 24.8 | -9.4% | 29.8* | -7.7% | -10.4% | -1.2%
Cc1ccc(Cc2cnc(NC(=O)c3ccco3)s2)cc1 | 66.7* | -49.5% | 34.8* | . | 200.7% | -6.1%
O=C(NNC(=O)C12CC3CC(CC(C3)C1)C2)c1ccccc1O | . | . | . | ? | ? | -0.1%
O=C(NC(Cc1ccccc1)C(=O)O)C1CCCCC1 (stereo not given) | -10.7 | 0.1% | -4.8 | 10.4µM* | 2.8% | 2.8%
COCCn1nnnc1C(c1ccccc1OC)N1CCN(C(=O)c2ccco2)CC1 (stereo not given) | 15.0 | -3.2% | 7.0 | 16.6% | -19.1% | 28.3%
COc1ccc(CCN2C(=O)N(c3ccc(F)cc3)C(=O)C2CC(=O)Nc2ccc(OC)cc2)cc1 (stereo not given) | . | . | . | . | . | 0.2%
CCCc1nn(C)c(C(=O)Nc2cccc(Cl)c2)c1Cl | 66.5* | -10.9% | 50.5* | 198.2% | 136.8% | -2.4%
